Assay results: the supplement of paper PMC10849652
About 8,800 targets were measured; listed, in parts, are those with a hit and a random draw of the rest. About 0.5% of all pairs of compound and target were hits.

Key:
Assay in all cases: log2 fold change, soluble protein after heating vs DMSO (PISA); higher = thermal stabilisation; K562 lysate, 10 uM; active = over 0.2 and 3.5 SD of the protein, either way, in both replicates (recomputed)
Tubastatin A = compound: CN1CCc2c(c3ccccc3n2Cc2ccc(C(=O)NO)cc2)C1 [Tubastatin A]
In short: (§1)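 Thermal stability, expressed as log-two fold change relative to solvent controls, is given from duplicates. Crude K562 extract in PBS pH 7.4 with 1 mM MgCl2, at 1 mg/mL protein, was treated with 10 μM compound for 30 min and heated in aliquots for 3 min across 48°C-58°C. After pooling, adjustment to 0.5% NP-40 at 4°C and centrifugation at 21,000xg for 90 min, supernatant protein was measured by TMTpro 16plex LC-MS/MS with channel sums equalised.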

[1] = compound: CNC(=O)C1=CC=CC=C1NC2=NC(=NC=C2Cl)NC3=C(C=C(C=C3)N4CCOCC4)OC
In short: as §1

[2] = compound: COc1cc2nc(-c3cc(F)ccc3O)nc(N[C@@H]3CNC[C@H]3C(C)(C)O)c2cc1OC
In short: as §1

lapatinib = compound: CS(=O)(=O)CCNCc1ccc(-c2ccc3ncnc(Nc4ccc(OCc5cccc(F)c5)c(Cl)c4)c3c2)o1 [lapatinib]
In short: as §1

crizotinib = compound: C[C@@H](Oc1cc(-c2cnn(C3CCNCC3)c2)cnc1N)c1c(Cl)ccc(F)c1Cl [crizotinib]
In short: as §1

doramapimod = compound: Cc1ccc(-n2nc(C(C)(C)C)cc2NC(=O)Nc2ccc(OCCN3CCOCC3)c3ccccc23)cc1 [doramapimod]
In short: as §1

alvocidib = compound: CN1CC[C@H](c2c(O)cc(O)c3c(=O)cc(-c4ccccc4Cl)oc23)[C@H](O)C1 [alvocidib]
In short: as §1

[3] = compound: CNc1nc(-c2ccc3c(N)n[nH]c3c2)cc(N2C[C@@H](C(=O)NC3CCCCC3)CC[C@H]2C)n1
In short: as §1

encorafenib = compound: COC(=O)N[C@@H](C)CNc1nccc(-c2cn(C(C)C)nc2-c2cc(Cl)cc(NS(C)(=O)=O)c2F)n1 [encorafenib]
In short: as §1

[4] = compound: COC(=O)[C@H](CCSC)NC(=O)C1=C(C=C(C=C1)NC[C@H](CS)N)C2=CC=CC=C2
In short: as §1

pictilisib = compound: CS(=O)(=O)N1CCN(Cc2cc3nc(-c4cccc5[nH]ncc45)nc(N4CCOCC4)c3s2)CC1 [pictilisib]
In short: as §1

[5] = compound: C[C@H](C1=CC=C(C=C1)C(=O)NC2=C3C=CNC3=NC=C2)N
In short: as §1

duvelisib = compound: C[C@H](Nc1ncnc2nc[nH]c12)c1cc2cccc(Cl)c2c(=O)n1-c1ccccc1 [duvelisib]
In short: as §1

gandotinib = compound: Cc1cc(Nc2cc(CN3CCOCC3)c3nc(C)c(Cc4ccc(Cl)cc4F)n3n2)n[nH]1 [gandotinib]
In short: as §1

tozasertib = compound: Cc1cc(Nc2cc(N3CCN(C)CC3)nc(Sc3ccc(NC(=O)C4CC4)cc3)n2)n[nH]1 [tozasertib]
In short: as §1

bafetinib = compound: Cc1ccc(NC(=O)c2ccc(CN3CC[C@H](N(C)C)C3)c(C(F)(F)F)c2)cc1Nc1nccc(-c2cncnc2)n1 [bafetinib]
In short: as §1

[6] = compound: Cc1cccc(CC(=O)N2CCc3c2ccc(-c2cn(C)c4ncnc(N)c24)c3F)n1
In short: as §1

alisertib = compound: COc1cc(Nc2ncc3c(n2)-c2ccc(Cl)cc2C(c2c(F)cccc2OC)=NC3)ccc1C(=O)O [alisertib]
In short: as §1

gefitinib = compound: COc1cc2ncnc(Nc3ccc(F)c(Cl)c3)c2cc1OCCCN1CCOCC1 [gefitinib]
In short: as §1

Measured: log2 fold change

ROBO2 isoform 3 (UniProt Q9HCK4)
Chain of UniProt Q9HCK4 (Q9HCK4 whole entry, looked up): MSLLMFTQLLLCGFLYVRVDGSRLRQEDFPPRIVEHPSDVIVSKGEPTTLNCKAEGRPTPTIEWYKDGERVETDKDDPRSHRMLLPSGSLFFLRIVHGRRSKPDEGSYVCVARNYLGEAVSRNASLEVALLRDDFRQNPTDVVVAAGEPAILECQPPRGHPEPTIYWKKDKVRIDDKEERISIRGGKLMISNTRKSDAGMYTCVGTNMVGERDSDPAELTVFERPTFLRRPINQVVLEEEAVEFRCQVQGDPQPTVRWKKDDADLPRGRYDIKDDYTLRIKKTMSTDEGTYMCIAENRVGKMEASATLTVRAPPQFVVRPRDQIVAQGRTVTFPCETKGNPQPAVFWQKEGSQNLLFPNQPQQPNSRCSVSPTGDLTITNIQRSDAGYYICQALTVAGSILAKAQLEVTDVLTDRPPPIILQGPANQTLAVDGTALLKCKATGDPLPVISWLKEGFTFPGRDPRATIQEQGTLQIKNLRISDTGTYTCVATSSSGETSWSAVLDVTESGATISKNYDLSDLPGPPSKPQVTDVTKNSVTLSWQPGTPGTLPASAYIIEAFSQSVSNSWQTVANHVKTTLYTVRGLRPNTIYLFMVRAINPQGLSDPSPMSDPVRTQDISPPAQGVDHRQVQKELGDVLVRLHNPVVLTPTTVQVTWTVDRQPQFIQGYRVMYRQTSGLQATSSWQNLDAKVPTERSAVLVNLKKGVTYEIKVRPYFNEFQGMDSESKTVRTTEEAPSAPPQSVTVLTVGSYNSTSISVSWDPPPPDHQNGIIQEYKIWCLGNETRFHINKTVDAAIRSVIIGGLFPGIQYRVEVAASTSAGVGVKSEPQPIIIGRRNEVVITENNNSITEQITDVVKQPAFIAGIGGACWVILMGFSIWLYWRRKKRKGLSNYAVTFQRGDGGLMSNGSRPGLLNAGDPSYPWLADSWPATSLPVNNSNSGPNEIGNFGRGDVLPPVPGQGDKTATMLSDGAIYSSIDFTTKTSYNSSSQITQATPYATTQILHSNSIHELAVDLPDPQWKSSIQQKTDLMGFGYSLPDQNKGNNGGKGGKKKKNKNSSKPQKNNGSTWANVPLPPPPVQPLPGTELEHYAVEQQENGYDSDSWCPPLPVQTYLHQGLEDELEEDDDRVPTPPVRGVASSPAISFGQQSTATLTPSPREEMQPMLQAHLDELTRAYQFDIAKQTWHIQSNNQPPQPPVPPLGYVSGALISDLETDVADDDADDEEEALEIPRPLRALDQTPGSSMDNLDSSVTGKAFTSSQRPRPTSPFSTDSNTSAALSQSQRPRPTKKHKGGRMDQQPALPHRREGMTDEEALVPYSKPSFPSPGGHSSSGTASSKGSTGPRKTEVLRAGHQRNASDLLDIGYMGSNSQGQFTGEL
inactive: Tubastatin A -0.009 | [1] 0.03 | [2] 0.009 | lapatinib 0.02 | crizotinib -0.039 | doramapimod 0.019

RNF17 (UniProt Q9BXT8)
Chain of UniProt Q9BXT8 (Q9BXT8 whole entry, looked up): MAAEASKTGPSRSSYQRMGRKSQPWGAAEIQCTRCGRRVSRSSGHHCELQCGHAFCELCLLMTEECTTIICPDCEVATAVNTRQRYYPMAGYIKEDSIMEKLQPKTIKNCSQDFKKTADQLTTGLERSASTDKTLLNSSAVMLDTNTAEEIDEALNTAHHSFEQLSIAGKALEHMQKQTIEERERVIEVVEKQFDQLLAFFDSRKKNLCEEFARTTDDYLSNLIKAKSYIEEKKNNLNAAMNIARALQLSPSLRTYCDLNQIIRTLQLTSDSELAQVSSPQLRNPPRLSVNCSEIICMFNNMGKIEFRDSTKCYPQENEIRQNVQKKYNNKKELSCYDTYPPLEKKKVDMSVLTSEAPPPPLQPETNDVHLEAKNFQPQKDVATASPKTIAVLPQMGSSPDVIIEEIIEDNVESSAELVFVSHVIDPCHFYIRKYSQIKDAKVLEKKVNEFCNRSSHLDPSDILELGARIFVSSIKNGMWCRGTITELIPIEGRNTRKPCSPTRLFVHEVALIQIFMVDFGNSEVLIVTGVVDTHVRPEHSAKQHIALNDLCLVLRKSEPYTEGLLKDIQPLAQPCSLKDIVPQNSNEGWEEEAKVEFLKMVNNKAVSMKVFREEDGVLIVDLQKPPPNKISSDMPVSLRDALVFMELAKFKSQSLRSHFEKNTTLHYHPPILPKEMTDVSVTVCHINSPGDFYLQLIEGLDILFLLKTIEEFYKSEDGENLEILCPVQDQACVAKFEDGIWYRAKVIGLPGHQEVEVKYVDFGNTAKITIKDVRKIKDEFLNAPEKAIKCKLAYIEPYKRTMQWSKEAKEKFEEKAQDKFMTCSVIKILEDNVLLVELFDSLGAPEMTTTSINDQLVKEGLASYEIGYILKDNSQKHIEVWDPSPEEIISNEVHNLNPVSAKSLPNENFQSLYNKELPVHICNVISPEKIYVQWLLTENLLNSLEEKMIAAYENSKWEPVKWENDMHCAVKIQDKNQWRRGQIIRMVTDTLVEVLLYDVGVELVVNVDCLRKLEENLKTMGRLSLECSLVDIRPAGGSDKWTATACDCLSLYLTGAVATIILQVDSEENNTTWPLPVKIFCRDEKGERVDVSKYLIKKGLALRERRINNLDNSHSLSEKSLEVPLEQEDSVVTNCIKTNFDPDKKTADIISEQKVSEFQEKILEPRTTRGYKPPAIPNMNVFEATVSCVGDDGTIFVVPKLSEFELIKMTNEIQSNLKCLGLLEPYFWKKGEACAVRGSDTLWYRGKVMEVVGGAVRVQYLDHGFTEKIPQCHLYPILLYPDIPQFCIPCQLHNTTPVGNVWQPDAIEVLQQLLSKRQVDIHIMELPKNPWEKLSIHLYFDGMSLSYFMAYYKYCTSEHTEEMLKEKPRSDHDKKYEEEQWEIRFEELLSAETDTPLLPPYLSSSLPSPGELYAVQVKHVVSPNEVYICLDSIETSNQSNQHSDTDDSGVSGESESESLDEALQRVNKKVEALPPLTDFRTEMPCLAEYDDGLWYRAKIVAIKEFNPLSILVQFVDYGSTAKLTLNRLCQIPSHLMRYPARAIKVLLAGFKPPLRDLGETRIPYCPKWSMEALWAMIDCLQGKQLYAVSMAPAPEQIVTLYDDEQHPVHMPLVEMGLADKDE
inactive: alvocidib -0.006 | Tubastatin A 0.079 | [1] 0.096 | [3] -0.183 | encorafenib 0.061 | [4] -0.032 | [2] -0.057 | lapatinib -0.02 | pictilisib 0.031 | crizotinib 0.105 | [5] 0.08 | duvelisib -0.071 | gandotinib 0.028 | tozasertib 0.119 | doramapimod 0.006 | bafetinib -0.285 | [6] -0.257

RNASEH2B, A0A1B0GUE7
inactive: alisertib 0.04 | [2] 0.039 | gefitinib -0.028 | lapatinib -0.128

SERAC1 (UniProt Q96JX3)
Chain of UniProt Q96JX3 (Q96JX3 whole entry, looked up): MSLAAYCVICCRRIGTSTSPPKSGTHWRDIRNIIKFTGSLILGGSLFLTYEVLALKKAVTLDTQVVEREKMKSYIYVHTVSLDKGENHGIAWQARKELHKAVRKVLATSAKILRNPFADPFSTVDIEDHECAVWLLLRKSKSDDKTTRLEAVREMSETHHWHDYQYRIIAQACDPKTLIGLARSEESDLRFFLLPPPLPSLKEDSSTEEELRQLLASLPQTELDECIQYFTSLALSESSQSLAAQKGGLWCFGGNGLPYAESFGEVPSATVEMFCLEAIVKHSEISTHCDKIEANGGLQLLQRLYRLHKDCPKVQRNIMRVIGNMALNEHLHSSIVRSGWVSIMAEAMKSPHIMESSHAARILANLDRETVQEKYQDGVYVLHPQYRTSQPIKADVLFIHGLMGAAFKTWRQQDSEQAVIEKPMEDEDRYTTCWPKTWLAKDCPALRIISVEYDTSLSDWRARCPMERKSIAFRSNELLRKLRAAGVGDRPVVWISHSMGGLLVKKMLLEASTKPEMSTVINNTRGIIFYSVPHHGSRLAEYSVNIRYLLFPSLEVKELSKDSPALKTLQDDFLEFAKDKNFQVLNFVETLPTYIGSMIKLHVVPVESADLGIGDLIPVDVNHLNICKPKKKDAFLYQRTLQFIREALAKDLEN
inactive: alvocidib 0.048 | [1] -0.024 | [3] 0.149 | encorafenib -0.051 | [4] -0.003 | alisertib -0.412 | gefitinib -0.165 | pictilisib -0.018 | [5] -0.074 | duvelisib 0.145 | gandotinib 0.052 | tozasertib -0.089 | bafetinib -0.276 | [6] 0.127

RBM4 isoform 3 (UniProt Q9BWF3)
Chain of UniProt Q9BWF3 (Q9BWF3 whole entry, looked up): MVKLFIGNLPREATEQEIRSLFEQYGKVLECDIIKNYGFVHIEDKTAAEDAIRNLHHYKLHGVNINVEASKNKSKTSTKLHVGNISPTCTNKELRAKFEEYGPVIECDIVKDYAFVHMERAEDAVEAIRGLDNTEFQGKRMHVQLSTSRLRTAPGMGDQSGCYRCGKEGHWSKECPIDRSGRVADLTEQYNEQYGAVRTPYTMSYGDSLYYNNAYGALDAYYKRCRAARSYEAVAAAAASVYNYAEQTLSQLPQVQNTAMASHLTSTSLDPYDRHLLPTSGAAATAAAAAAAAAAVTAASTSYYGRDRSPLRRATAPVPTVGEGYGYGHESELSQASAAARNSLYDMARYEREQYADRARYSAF
inactive: crizotinib 0.114 | doramapimod 0.016
